# Test results as given in the supplement of paper PMC8183993.
# Counter-ions that a name gives are not always drawn. ± gives the standard deviation of the averaged measurements. In all, about 3,100 compounds were measured (“mean cytoplasmic OPP incorporation (global translation) relative to DMSO”: median about 100, lowest 2% from about 56 on). Many of the other results were omitted from the sample, so the lowest values are more common in it than they were.
# Tested on: U2OS
# Experiment: mean cytoplasmic OPP incorporation (global translation) relative to DMSO (% of DMSO); higher = more protein synthesis
# Conditions: 10 µM; 24 h
# Description: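 Primary image-based screen in U2OS cells: compounds at 10 uM for 24 h, then a 1 h o-propargyl-puromycin (OPP) pulse, click labelling, and high-throughput microscopy. Mean cytoplasmic OPP intensity and nuclei count were normalised to DMSO wells within each plate (DMSO = 100) and averaged over triplicate plates.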
row,Structure (SMILES),mean cytoplasmic OPP incorporation
1,CC(=O)O[C@H]1C[C@H](O[C@H]2[C@@H](O)C[C@H](O[C@H]3[C@@H](O)C[C@H](O[C@H]4CC[C@@]5(C)[C@H](CC[C@@H]6[C@@H]5C[C@@H](O)[C@]5(C)[C@@H](C7=CC(=O)OC7)CC[C@]65O)C4)O[C@@H]3C)O[C@@H]2C)O[C@H](C)[C@H]1O[C@@H]1O[C@H](CO)[C@@H](O)[C@H](O)[C@H]1O [Lanatoside C],27.8
2,C[C@]12CC[C@H](O)C[C@H]1CC[C@@H]1[C@@H]2CC[C@]2(C)[C@@H](C3=CC(=O)OC3)CC[C@]12O [Digitoxigenin],26.3
3,C[C@]12CC[C@H](O)C[C@@H]1CC[C@@H]1[C@@H]2CC[C@]2(C)C(=O)CC[C@@H]12 [Epiandrosterone],90.1
4,CC(=O)[C@H]1CC[C@H]2[C@@H]3CC[C@H]4C[C@H](O)CC[C@]4(C)[C@H]3C(=O)C[C@]12C [Alfaxalone],102
5,C[C@]12CC[C@@H](O)C[C@H]1CC[C@@H]1[C@@H]2CC[C@]2(C)C(=O)CC[C@@H]12 [3-alpha-Hydroxy-5-beta-androstan-17-one],89.8
6,C[C@]12CC[C@@H](O)C[C@@H]1CC[C@@H]1[C@@H]2CC[C@]2(C)C(=O)CC[C@@H]12 [Androsterone],97.1
7,C[C@]12CC[C@H](O)C[C@@H]1CC[C@@H]1[C@@H]2CC[C@]2(C)C(=O)CC[C@@H]12,95.2
8,C[C@]12CC[C@H](O)C[C@H]1CC[C@@H]1[C@@H]2C[C@@H](O)[C@]2(C)[C@@H](C3=CC(=O)OC3)CC[C@]12O [Digoxigenin],32
9,CN(C)CCN(C)CCc1ccc(Cl)c(Cl)c1 [BD 1047 dihydrobromide],105
10,"CN(C(=O)Cc1ccc(Cl)c(Cl)c1)[C@H](CN1CCCC1)c1ccccc1 [ICI-199,441 hydrochloride]",111
11,CCCN(CCC)[C@@H]1CCc2c(OC)cccc2[C@@H]1C [(+)-UH 232 maleate],102
12,NC(C(=O)O)c1nn[nH]n1 (racemic) [(RS)-(Tetrazol-5-yl)glycine],102
13,CC1(C)[C@@H](O)C[C@H]2[C@](C)(O)[C@@H]3CC[C@@H]4[C@@H](O)[C@@]3(C[C@@H](O)[C@@]21O)C[C@@]4(C)O [Grayanotoxin III],102
14,Clc1ccc(C2=CCCC3CCC2N3)cn1 (stereo unspecified) [UB 165 fumarate],97.7
15,CCC(Oc1ccc(Cl)cc1)C(=O)OC1C[C@H]2CC[C@@H](C1)N2C (stereo partly specified) [SM-21 maleate],106
16,N=C(NCc1ccc(Cl)cc1)SCCCc1c[nH]cn1 [Clobenpropit dihydrobromide],95.4
17,CC(N)Cc1cnc[nH]1 (stereo unspecified),101
18,"C=CCN1CC[C@]2(C)c3cc(O)ccc3C[C@H]1C2C (single isomer, unassigned; (+))",105
19,COc1ccc(C(=O)O[C@H]2CC[C@@]3(C)[C@@H]4CC[C@H]5[C@]6(O)C[C@H](O)[C@@]7(O)[C@@H](CN8C[C@@H](C)CC[C@H]8[C@@]7(C)O)[C@]6(O)C[C@@]53O[C@]24O)cc1OC [Veratridine],108

row,Structure (SMILES),mean cytoplasmic OPP incorporation
1,COc1ccc2[nH]cc(C3=CCNCC3)c2c1,101
2,CC(C)(Cc1c[nH]c2ccc(Cl)cc12)NCCOc1ccccc1OCC1CC1,55.1
3,Cn1cc(C(=O)C(=O)N[C@H]2CN3CCC2CC3)c2ccccc21,99.4
4,OC(Cc1ccncc1)C(Cl)(Cl)Cl (stereo unspecified),104
5,C=C(C)CN1CC[C@@]23c4c5ccc(O)c4O[C@H]2c2[nH]c4ccccc4c2C[C@]3(O)C1C5 [SDM25N hydrochloride],95.8
6,O=Cc1cn(Cc2ccc(Cl)cc2)c2ccccc12 [Oncrasin 1],83.4
7,CN1C(=O)[C@]23CC4=CC=C[C@H](O)[C@H]4N2C(=O)[C@@]1(CO)SS3 [Gliotoxin],33.6
8,CCC[C@@H]1CC2=CC(=O)CC[C@]2(C)[C@H]2CC[C@@]3(C)[C@@H](CC[C@@]3(O)CCC(=O)O)[C@H]12,96.1
9,Oc1ccc2c3c1O[C@H]1c4c(c5ccccc5n4Cc4ccccc4)C[C@@]4(O)C(C2)N(CC2CC2)CC[C@]314 [N-Benzylnaltrindole hydrochloride],111
10,Cc1nc(N)sc1CCN [Amthamine dihydrobromide],107
11,C[C@@H]1O[C@@H](O[C@H]2C[C@@H](O)[C@]3(CO)[C@H]4[C@H](O)C[C@]5(C)[C@@H](C6=CC(=O)OC6)CC[C@]5(O)[C@@H]4CC[C@]3(O)C2)[C@H](O)[C@H](O)[C@H]1O [Ouabain],47 ± 1.8
12,Cc1ncc(CN2CC=C(c3ccccc3)CC2)c(N)n1,101
13,CC(CN)CC(=O)O (stereo unspecified) [3-Methyl-GABA],102
14,CC1(C)[C@H](C(=O)O[C@H](C#N)c2cccc(Oc3ccccc3)c2)[C@@H]1C=C(Br)Br [Deltamethrin],101
15,O=C1NC(=O)c2c1c1c3ccccc3n3c1c1c2c2ccccc2n1[C@H]1CC[C@@H]3O1,91.2
16,O=C(O)C1=CCCN(CCOC(c2ccc(C(F)(F)F)cc2)c2ccc(C(F)(F)F)cc2)C1 [CI 966 hydrochloride],97.6
17,COc1cc(N)c(Cl)cc1C(=O)NC1CN2CCC1CC2 (stereo unspecified) [Zacopride hydrochloride],104
18,C[CH2][Hg][S]c1ccccc1C(=O)[O-].[Na+] [Thimerosal],15.5
19,O=C(O)/C=C/CO [trans-4-Hydroxycrotonic acid],105

row,Structure (SMILES),mean cytoplasmic OPP incorporation
1,C[C@@H]1C[C@@H]([C@H](O)CC2CC(=O)NC(=O)C2)C(=O)[C@@H](C)C1 [Cycloheximide],52.1 ± 35
2,CC[N+](CC)(CCCNC1=CC(=O)C(NCCC[N+](CC)(CC)Cc2ccccc2)=CC1=O)Cc1ccccc1 [Benzoquinonium dibromide],101
3,O=C1CSC(c2ccccc2Cl)c2cc(Cl)ccc2N1 (stereo unspecified),101
4,CCOC(=O)c1ncn2c1CN(C)C(=O)c1cc(N=[N+]=[N-])ccc1-2,91.9
5,Cn1c2c(c3ccccc31)CCNCC2,97.4
6,Fc1ccc(C(OCCN2CCN(C/C=C/c3ccccc3)CC2)c2ccc(F)cc2)cc1,102
7,CCCOc1ccc2[nH]cc(C3=CCNCC3)c2n1,103
8,C[C@@H]1CC[C@@]2(OC1)O[C@H]1C[C@H]3[C@@H]4CC=C5C[C@@H](O[C@@H]6O[C@H](CO)[C@@H](O[C@@H]7O[C@@H](C)[C@H](O)[C@@H](O)[C@H]7O)[C@H](O)[C@H]6O[C@@H]6O[C@@H](C)[C@H](O)[C@@H](O)[C@H]6O)CC[C@]5(C)[C@H]4CC[C@]3(C)[C@H]1[C@@H]2C [Dioscin (Collettiside III)],50.2
9,CC(=O)O[C@H]1CC[C@@]2(C)C(=CC[C@@H]3[C@@H]2CC[C@]2(C)C(=O)CC[C@@H]32)C1 [Dehydroisoandosterone 3-acetate],83.5
10,C=CCN1C[C@H](C)N([C@H](c2ccc(C(=O)N(CC)CC)cc2)c2cccc(O)c2)C[C@H]1C,111
11,O=C1CC[C@@]2(O)[C@H]3Cc4ccc(O)c5c4[C@@]2(CCN3CC2CC2)[C@H]1O5 [Naltrexone hydrochloride dihydrate],108
12,Oc1ccc2c3c1O[C@H]1c4[nH]c5c(c4C[C@@]4(O)[C@@H](C2)N(CC2CC2)CC[C@]314)C[C@@]1(O)[C@H]2Cc3ccc(O)c4c3[C@@]1(CCN2CC1CC1)[C@H]5O4 [nor-Binaltorphimine dihydrochloride],102
13,O=C1/C(=C/c2ccccc2)C[C@@]2(O)[C@H]3Cc4ccc(O)c5c4[C@@]2(CCN3CC2CC2)[C@H]1O5 [BNTX maleate],34.8
14,NCC(CS(=O)(=O)O)c1ccc(Cl)cc1 (stereo unspecified) [Saclofen],104
15,C[C@@H]1O[C@@H](O[C@@H]2C=C3CC[C@@H]4[C@H](CC[C@]5(C)[C@@H](c6ccc(=O)oc6)CC[C@]45O)[C@@]3(C)CC2)[C@H](O)[C@H](O)[C@H]1O [Proscillaridin A],17.5
16,Cc1ccc2cc3c(ccc4ccccc43)c3c2c1CC3 [3-Methylcholanthrene],114
17,O=C(O)CCC(CP(=O)(O)O)C(=O)O (stereo unspecified) [PMPA (NAALADase inhibitor)],105
18,CCOc1cncc(/C=C/CCNC)c1 [TC 2559 difumarate],97.5
